TDP1 cell CPT: DT40-hTDP1 cell growth loss with CPT. chicken DT40 Tdp1-/-;hTDP1 cells + 20 nM CPT, ATP luminescence, 48 h. Potency, µM (doses to about 46.2 µM), inactives show at the highest dose activity change, negative = growth inhibition, hits mostly inhibitors. 12% of 420,000 active; note: potency is the fitted concentration of half-maximal effect; nearly all actives have a fitted effect of over 55% in size
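Chicken DT40 Tdp1-/- cells complemented with human TDP1, 400 cells/well, exposed to compounds plus 20 nM camptothecin for at least 48 h at 37 C; viability read as ATP content by CellTiter-Glo luminescence.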
DT40 TDP1 no CPT: qHTS for Inhibitors of human tyrosyl-DNA phosphodiesterase 1 (TDP1): qHTS in cells in absence of CPT | DT40 Tdp1-/- hTDP1 cells, no CPT, ATP luminescence, 48 h | Potency, µM (series often up to 46.2 µM), without a hit: at the highest dose activity change, negative = growth inhibition, most hits filed as inhibitors | 15% of 420,000 active | AID 686978, 2013; note: potency is the fitted concentration of half-maximal effect; nearly all actives have a fitted effect of over 55% in size
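Seeded 400 DT40-hTDP1 cells/well (vehicle DMSO, no 20 nM CPT); pinned compounds; ≥48 hr at 37 °C; CellTiter-Glo luminescence as viability measure.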
HT1080NT lethal: kills 2HG-producing HT-1080-NT fibrosarcoma cells; HT-1080-NT fibrosarcoma viability, CellTiter-Glo ATP luminescence, 48 h; Potency, µM (top dose mostly 46.1 µM), without a hit: at the highest dose activity, negative = less viability, actives largely listed as cytotoxic; 1.6% of 360,000 active; AID 686970;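 note: NT is the 2HG producing partner of a matched IDH1 knockdown line; potency is the fitted concentration of half-maximal effect; 0% = DMSO-treated cells and -100% = media-only wells without cells; nearly all actives have a fitted effect of over 55% in size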
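Toxicity toward the 2HG-producing NT line was scored as %Activity, normalised to DMSO and no-cell wells, from CellTiter-Glo luminescence after 48 hours' treatment.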
HT1080 IDH1KD tx: toxicity to HT-1080 IDH1 knockdown cells (counter line). HT-1080 IDH1 knockdown viability, ATP luminescence, 48 h. Potency, µM (series often up to 46.1 µM), inactives show at the top dose activity, negative = toxicity, actives largely listed as cytotoxic. 2% of 360,000 active. AID 686971;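 note: potency is the fitted concentration of half-maximal effect; 0% = DMSO wells and -100% = cell-free medium wells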
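Cytotoxicity counter-line: IDH1KD HT-1080, 48 h, CellTiter-Glo. Curves classed by r2, magnitude and activity.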
IL1B secr inh: inhibitors of inflammasome signaling (IL-1 beta secretion); activity change, % at 57.5 µM; 4.7% of 360,000 active; AID 743279; THP-1 LPS/ATP IL-1B secretion, AlphaLISA, 16 h; hits give low values; in the data active = activity change below about -50%; inconclusive = mostly about -30% to -49%
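THP-1 cells pretreated 1 hr with compounds (up to 57.5 uM final), then stimulated with LPS (250 ng/mL final) plus ATP (1.25 mM final); secreted IL-1B measured by AlphaLISA after 16 hr, decreased signal indicating inhibition.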
12-LOX inh: ALOX12 (human) lipoxygenase inhibition; 1.1% of 580,000 active; P18054; Potency, µM (titrated, usually from 108 µM), for the others: top-dose activity change, negative = inhibition, usual class: inhibitors; purified 12hLO, xylenol orange hydroperoxide absorbance; AID 1671190; note: potency is the fitted concentration of half-maximal effect
Target sequence (P18054 whole entry, looked up): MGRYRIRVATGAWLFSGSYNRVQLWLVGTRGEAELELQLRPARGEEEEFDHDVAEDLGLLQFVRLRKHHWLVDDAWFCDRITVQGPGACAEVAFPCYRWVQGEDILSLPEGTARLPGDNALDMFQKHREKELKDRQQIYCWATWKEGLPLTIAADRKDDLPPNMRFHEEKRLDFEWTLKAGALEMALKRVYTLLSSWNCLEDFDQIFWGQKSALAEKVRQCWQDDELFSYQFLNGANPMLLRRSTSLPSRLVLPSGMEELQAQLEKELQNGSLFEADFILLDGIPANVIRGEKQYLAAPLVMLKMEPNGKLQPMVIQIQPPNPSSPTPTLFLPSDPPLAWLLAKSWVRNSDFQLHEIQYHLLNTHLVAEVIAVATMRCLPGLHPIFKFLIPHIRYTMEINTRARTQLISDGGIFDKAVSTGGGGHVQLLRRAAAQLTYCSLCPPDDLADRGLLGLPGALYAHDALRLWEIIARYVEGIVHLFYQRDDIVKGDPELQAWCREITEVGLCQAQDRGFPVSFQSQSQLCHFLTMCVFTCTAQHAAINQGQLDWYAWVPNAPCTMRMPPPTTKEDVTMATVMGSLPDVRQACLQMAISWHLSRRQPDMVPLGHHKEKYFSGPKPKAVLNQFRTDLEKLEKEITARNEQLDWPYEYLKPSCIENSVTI
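Purified human 12hLO (150 nM final) in 25 mM Hepes, 0.01% Triton X-100, pH 7.0 was preincubated 15 min at room temperature with compound. Then 40 uM arachidonic acid was added, 30 min. Hydroperoxide was read by Fe-XO absorbance ratio 573/405 nm.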
* marks the source's active call; other numbers are inactive results; ? = inconclusive; . = no result shown; [ ] = remark or other dose. Shown is part of a subset that was picked to be rich in hits. Unless noted, calls come from the whole dose curve; as a rule, active = well fitted curve in the direction sought with a large enough effect; inconclusive = small, poorly fitted or top-dose-only effect, or another doubt; inactive = no such curve, though single readings can be large; an effect the other way counts as inactive or inconclusive. Unless noted, % is set by controls: 0 for no effect and ±100 for the full control effect.

SMILES	TDP1 cell CPT	DT40 TDP1 no CPT	HT1080NT lethal	HT1080 IDH1KD tx	IL1B secr inh	12-LOX inh
O=C1C=C(c2cccs2)C[C@H](c2ccccc2)[C@H]1n1nnc([N+](=O)[O-])n1	2.6µM*	2.9µM*	?	2.9µM*	-57*	?
Cc1cccc(NC(=S)Nc2cccc(C)n2)n1	?	5.2µM*	-26%	13%	31	0%
N/C(=N\OC(=O)c1cc([N+](=O)[O-])ccc1Cl)c1ccccn1	?	18µM*	?	?	-96*	479%
C#CCCc1ccccc1/C=[N+](/C)[O-]	23µM*	?	-6%	-1%	49	-18%
CCN1C(=O)[C@@H]2[C@@H](c3ccc(-c4ccc5c(c4)OCO5)cc3)N3CCCC[C@@]3(C(=O)OC)[C@@H]2C1=O	15µM*	21µM*	0%	3%	-3	-12%
CC(NC(=O)Cc1cccc2cccnc12)c1ccccc1 (stereo unspecified)	.	.	.	.	.	-1%
CC1CCc2nc(N)c(C#N)c(-c3ccc(F)cc3)c2C1 (stereo unspecified)	.	.	.	.	.	2%
Cc1cc(OCC(=O)N(Cc2ccc(N(C)C)cc2)C2CCS(=O)(=O)C2)cc(C)c1Cl (stereo unspecified)	?	18µM*	.	.	.	5%
Cc1ccc2nc(NC(=O)CCn3c(=O)sc4ccccc43)sc2c1	18µM*	?	1%	-6%	27	-2%
COc1ccc(C(=O)OC(COc2ccccc2)Cn2ccnc2)cc1 (stereo unspecified)	-12%	?	-13%	-15%	-90*	?
N#Cc1cccnc1NCCc1coc(-c2ccccc2)n1	.	.	.	.	.	-17%
CC1(C(=O)NC2CCCCCC2)CCN1C(=O)Cc1ccc(-c2ccccc2)cc1 (stereo unspecified)	?	15µM*	?	?	-8	-2%
CN(C)S(=O)(=O)c1cccc(-c2csc(=Nc3ccccc3)n2CCCN2CCOCC2)c1	?	?	-13%	-16%	-25	-11%
Fc1cccc(-c2cncc(N3CCN(CCN4CCCC4)CC3)n2)c1	?	?	-21%	?	-9	?
Cc1ccc(CNC(=O)c2[nH]c(C(F)(F)F)nc2-c2ccccc2)cc1	?	21µM*	?	-21%	20	?
COc1ccccc1C(=O)NC(=S)Nc1cccc2cc(O)ccc12	?	-23%	?	?	-85*	402%
CCC1CCCCN1S(=O)(=O)c1ccc(S(=O)(=O)N(Cc2ccccn2)CC2CCCO2)cc1 (stereo unspecified)	23µM*	23µM*	6%	-2%	-1	-11%
Brc1ccc(-c2cc3n(c2)CCc2ccccc2-3)cc1	.	.	.	.	.	-20%
CC(NC(=O)C12CC3CC(C1)CC(n1cncn1)(C3)C2)C12CC3CC(CC(C3)C1)C2 (stereo unspecified)	10µM*	8.2µM*	-14%	-21%	14	-23%
Cc1ccc(-c2nc3nc4ccccc4nc3n2Cc2ccco2)cc1	-18%	?	5%	12%	9	-23%
Cc1cc(C)nc(-n2nc(C)cc2NC(=O)CNCc2ccccc2)n1	-29%	?	1%	-4%	35	-14%
COc1ccc(NC(=O)c2oc3ccccc3c2NC(=O)c2ccc3c(c2)OCO3)cc1	?	?	4%	-14%	.	0%
CCc1cc(C(=O)/C=C/c2cc3c(cc2C)OCCO3)c(O)cc1O	13µM*	11µM*	?	-66%	.	.
CC(=O)c1cccc(NC(=S)NC(=O)c2cccc(C)c2)c1	1%	-31%	2%	0%	-6	32µM*
COc1ccc(NC(=O)Cn2nnc(-c3ccccc3NS(=O)(=O)c3ccccc3)n2)cc1	23µM*	18µM*	-19%	?	7	.
SMILES	TDP1 cell CPT	DT40 TDP1 no CPT	HT1080NT lethal	HT1080 IDH1KD tx	IL1B secr inh	12-LOX inh
CC1(C)CNC(=O)c2sc(NC(=O)c3ccccc3)nc2C1	?	-26%	-2%	2%	3	3%
CCOC(=O)N1CCN(S(=O)(=O)c2ccc(C)cc2)C1c1ccc(OC)cc1 (stereo unspecified)	?	?	6%	-16%	3	-22%
Cc1nnc(NC(=O)CN2CCN(c3cccc(C)c3C)CC2)s1	.	.	.	.	.	9%
COc1cc(SC)ccc1C(=O)N1CCN(Cc2ccccc2)CC1	-18%	?	1%	-1%	-6	-6%
CC(Sc1nc(N)cc(N)n1)C(=O)c1ccc(F)c(F)c1 (stereo unspecified)	.	.	.	.	.	-14%
O=C(NC1CCN(c2cc(-c3ccccc3)[nH]n2)CC1)c1ccc(F)cc1F	.	.	.	.	.	11%
Cc1ccc(C)c(SCC(=O)NC(=O)NCc2ccccc2)c1	0%	-19%	-3%	-4%	-3	-4%
COc1ccc(C(=O)NC2CCN(C(=O)N3CC4CC(C3)[C@H]3CCCC(=O)N3C4)CC2)cc1 (stereo partly specified)	.	.	.	.	.	52%
COc1cccc(C(=O)NCC(c2ccco2)N2CCc3ccccc3C2)c1 (stereo unspecified)	-3%	-8%	4%	0%	-15	?
CCCC(C(=O)NCCC(C)C)N(Cc1ccccc1)C(=O)c1snc(C(N)=O)c1N (stereo unspecified)	18µM*	?	-18%	0%	-22	?
O=C(NC1CCCCC1)[C@@H]1C[C@@H](O)CN1C1CCN(C(=O)c2cc(F)ccc2F)CC1	.	.	.	.	.	30%
CCOc1ccc(OCc2nc3ccc(OC)cc3[nH]2)cc1	.	.	.	.	.	23%
COc1cccc(CN(C)C(=O)c2cnn(-c3ncc4c(n3)-c3ccccc3CCC4)c2C)c1	18µM*	23µM*	.	.	.	?
CC(C)(C)c1ccc(NC(=O)CON=C(N)c2ccccc2)cc1	?	29µM*	-1%	-1%	8	-2%
N=c1n(CCN2CCOCC2)c2ccccc2n1CC(=O)c1cccc([N+](=O)[O-])c1	16µM*	23µM*	0%	-18%	-2	0%
N=c1c(C(=O)NCCc2ccccc2)cc2c(=O)n3ccccc3nc2n1CCCN1CCOCC1	-26%	15µM*	-29%	-21%	-56*	-26%
CSc1cccc(NC(=O)CSc2nnc(C(C)N3C(=O)COc4ccccc43)n2C)c1 (stereo unspecified)	.	.	.	.	.	-11%
Cc1ccccc1-n1c2nc(=O)[nH]c(=O)c-2cc2c(Cl)cccc21	0.82µM*	0.52µM*	.	.	.	?
COc1ccc(CNCc2cc(OC)ccc2OC)cc1	?	?	-13%	-16%	-8	?
O=C(COc1ccccc1)Nc1sc2c(c1C(=O)Nc1ccccc1)CCCCC2	?	0.46µM*	.	.	.	?
CSc1nc(N)c2c(n1)NC1=C(C(=O)CC(C)(C)C1)C2c1ccc(F)cc1 (stereo unspecified)	.	.	.	.	.	-40%
FC(F)(F)c1cccc(CSc2nccc(-c3ccc(Cl)cc3)n2)c1	.	.	.	.	.	-2%
